Shown are actives, neighbours in structure and some others; about 3.5% of the full set was active somewhere.
MITF primary = inhibitors of human MITF. O75030. AlphaScreen MITF homodimerization, bead proximity signal. inhibition, % at 2.6 µM. actives 0.91% (n = 650,000). AID 1259374; in the data active = inhibition above about 50%
FBW7 act = human FBW7 E3 ligase activation, primary screen; AlphaScreen FBW7–phospho-cyclin E peptide binding, activator screen; AID 1259310; actives 0.13% (n = 650,000); Q969H0; normalized activity (activation), % at 26.1 µM; in the data active = normalized activity above about 1.9%;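 also: purified mutant Fbw7 with reduced substrate affinity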
TEAD-YAP inh = TEAD-YAP interaction inhibition; actives 1.4% (n = 640,000); HEK-TIYL cells, TEAD-Gal4/YAP UAS-luciferase luminescence; inhibition, % at 9.12 µM; in the data active = inhibition above about 32%
GPR151 activ = activates the human receptor GPR151 | Q8TDV0 | PathHunter beta-arrestin GPR151 cells, luminescence | activation, % at 11.2 µM | actives 1% (n = 650,000) | AID 1508602; in the data active = activation above about 4.9%
MITF confirm = human MITF inhibition, confirmation; shares compounds with MITF primary; AlphaScreen MITF homodimerization, biotin/His-MITF beads; inhibition, % at 2.6 µM; actives 16% (n = 4,700);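 active = inhibition above a cutoff derived from the DMSO control wells, cut at about 28% in these data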;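 also: inhibitors lower the bead chemiluminescence by keeping MITF from dimerizing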
AlphaScreen DR = counter-screen: compounds optically interfering with AlphaScreen; AlphaScreen optical interference counterscreen, cell-free; shares compounds with MITF primary; IC50, µM; AID 1259373; actives 6% (n = 480); call rule not given here
AS interf ctr = counter-screen: compounds optically interfering with AlphaScreen. shares compounds with MITF primary. LysRS AlphaScreen counterscreen, signal interference, triplicate. inhibition, % at 2.6 µM. actives 7.6% (n = 4,700). AID 1259376;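 active = inhibition above a cutoff derived from the DMSO control wells, cut at about 30% in these data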
Each line names hits and unclear results; the compound was inactive in the other large screens (follow-up assays come after a bar, where shown); ! = not confirmed by another sample.

COc1ccc(CN2CCN(Cc3ccco3)CC2)cc1OC	MITF primary 71 | MITF confirm inactive | AS interf ctr inactive
Cc1nonc1CC(=O)N1CCCCC1c1nc2ccccc2[nH]1 (centres undefined)	none
NC(=O)c1ccc(-c2cc(C(=O)Nc3ccc(N4CCOCC4)cc3)ccn2)cc1	none
COc1cc(C)c(NC(=O)Cn2cc(C(C)=O)c3ccccc32)cc1C	none
CN1CCN(CCOc2ccc(Cl)c(Cl)c2)CC1	MITF primary 69 | MITF confirm inactive | AS interf ctr inactive
N#Cc1ccc(C(=O)Nc2ccc(Cl)cn2)c(F)c1	none
COC(=O)c1ccc(-c2ccc(C=C3C(=O)N(C)C(=S)N(C)C3=O)o2)c(C)c1	none
O=C(O)CCc1nc(-c2ccc(Cl)cc2Cl)no1	none
c1ccc(-c2nc(-c3cccnc3)cc(N3CCN(c4ccccn4)CC3)n2)cc1	none
COc1ccc(CN2CCN(C3CCCCC3)CC2)cc1OCc1ccccc1	MITF primary 62 | MITF confirm inactive | AS interf ctr inactive
C=CCOC(=O)COc1ccc2c(=O)c(Oc3ccc(OC)cc3)coc2c1	MITF primary 74.8 | MITF confirm inactive | AS interf ctr inactive
COc1cc(CN2CCN(CC3CC4C=CC3C4)CC2)cc(OC)c1O (centres undefined)	MITF primary 66 | MITF confirm inactive | AS interf ctr inactive
COCC1CCN(c2nc3nonc3nc2NCc2cccs2)CC1	none
N#C/C(=C\c1nn(-c2ccccc2)c(N)c1C#N)c1ccco1	MITF primary 59 | MITF confirm 83 | AlphaScreen DR inactive | AS interf ctr inactive
Cc1cc(-c2cnc(C)nc2C2CCCN(Cc3cccnc3)C2)on1 (centres undefined)	MITF primary 53 | MITF confirm inactive | AS interf ctr inactive
O=c1[nH]c(-c2ccco2)nc2sc3c(c12)CCCC3	MITF primary 81 | MITF confirm 69 | AlphaScreen DR inactive | AS interf ctr inactive
Cc1ncc(CO)c(/C=N/Nc2nc3ccccc3o2)c1O	MITF primary 65 | MITF confirm inactive | AS interf ctr 47
CN1C(=O)N(C)C2OC(C3OC4C(O3)N(C)C(=O)N4C)OC21 (centres undefined)	MITF primary 54.7 | MITF confirm inactive | AS interf ctr inactive
CC(=O)Nc1ncc2c(n1)CC(c1ccccc1Cl)CC2=O (centres undefined)	none
COc1cc(C(=O)N2CCN(Cc3cccc(F)c3)CC2)cc(OC)c1OC	MITF primary 53.6 | MITF confirm inactive | AS interf ctr inactive
COC(=O)c1cc(NC(=O)c2cccs2)c(=O)n2c(=O)c3c(C)c(C)sc3[nH]c12	none
CC1CCc2c(sc3nc(C4CC4)n4c(SCC(N)=O)nnc4c23)C1 (centres undefined)	none
O=C(NCC(=O)N1CCC(Cn2cnc3ccccc32)CC1)c1ccccc1	MITF primary 55.7 | MITF confirm inactive | AS interf ctr inactive
COc1ccccc1NC(=O)CNCCCN1CCOCC1	MITF primary 61 | MITF confirm inactive | AS interf ctr inactive
Fc1ccc(C2N(Cc3ccc(Cl)cc3)CCN2Cc2ccc(Cl)cc2)cc1	none
Cn1nccc1C(=O)NCC1CCC2(CCN(Cc3cc(F)ccc3F)CC2)O1 (centres undefined)	none
CC(=O)Nc1sc2c(c1C#N)CCN(C(C)=O)C2	none
Nc1ncnc(Nc2ccc(N=Nc3ccccc3)cc2)c1[N+](=O)[O-]	none
CO/N=C(/C(=O)N[C@@H]1C(=O)N2C(C(=O)O)=C(COC(C)=O)CS[C@H]12)c1csc(N)n1	none
O=C(Nc1ccc2nn(-c3ccccc3)nc2c1)C(Cl)(Cl)Cl	none
COC(=O)c1c(OCc2ccccn2)cc(=O)n2c1CCN(C(=O)c1ccccc1C)CC2	none
Nc1ccc(-c2nc3ccccc3s2)cc1N	none
Cc1ccccc1CN1CCN(Cc2cccnc2)CC1	MITF primary 84 | MITF confirm inactive | AS interf ctr inactive
O=C(Nc1ccc(N2CCOCC2)cc1)c1ccnc(N2CCC(N3CCOCC3)CC2)c1	none
CCN(CC)C(=O)C1CCCN(c2nc(NCCN(C(C)C)C(C)C)c3ncn(C(C)C)c3n2)C1 (centres undefined)	none
Cc1ccc(/C(C#N)=C\c2ccco2)cc1	MITF primary 55.7 | MITF confirm 42.1 | AlphaScreen DR inactive | AS interf ctr inactive
CC(C)N1CCN(Cc2cccc3ccccc23)CC1CCO (centres undefined)	none
Cc1ccc(NC(=O)CN2CCC(C(=O)NC3CC3)CC2)cc1	MITF primary 112 | MITF confirm inactive | AS interf ctr inactive
Cc1ccc(CN2CCN(S(=O)(=O)c3ccccc3)CC2)cc1	MITF primary 71 | MITF confirm inactive | AS interf ctr inactive
COc1ccc(C)cc1NC(=O)CNCCN1CCOCC1	MITF primary 87 | MITF confirm inactive | AS interf ctr inactive
COc1ccccc1C1NC(=S)NC(C)=C1C(=O)c1ccccc1 (centres undefined)	none
CCOc1ccccc1OCCOc1ccccc1	none
CC(=O)CC1=C(C(=O)O)N2C(=O)C(N)C2SC1 (centres undefined)	MITF primary 61 | MITF confirm 30 | AlphaScreen DR inactive | AS interf ctr inactive
O=C(COC(=O)c1ccc(F)c(S(=O)(=O)N2CCOCC2)c1)c1ccc(Cl)cc1	none
Cc1cc(C(=O)O)ccc1-c1ccc(/C=C2/NC(=O)NC2=O)o1	MITF primary 67 | MITF confirm 68 | AlphaScreen DR inactive | AS interf ctr inactive
CCOC(=O)c1cccc(C(=O)Nc2ccc(C)cc2Br)n1	none
Cc1no[n+]([O-])c1COc1ccccc1C=C1C(=O)NC(=O)NC1=O	none
CS(=O)(=O)N(CC(=O)NC1CC2CCC1C2)c1cc(Cl)c(Cl)cc1Cl (centres undefined)	none
O=C(CNC(=O)c1ccncc1)N/N=C/c1cccc(Cl)c1	none
O=C(CN1C(=O)C(c2ccccc2)=NC12CCCCC2)Nc1ccc2c(c1)OCO2	none
C=CCc1cc(OC)ccc1OCCCCn1cncn1	MITF primary 76 | MITF confirm inactive | AS interf ctr inactive
NC(=O)C1CCN(CC(=O)NCCc2ccccc2)CC1	MITF primary 56.7 | MITF confirm inactive | AS interf ctr inactive
C=C1c2cccc(O)c2C(O)=C2C(=O)[C@]3(O)C(O)=C(C(N)=O)C(=O)[C@@H](N(C)C)[C@@H]3[C@@H](O)[C@H]12	MITF primary 54.0 | MITF confirm 40.8! | AlphaScreen DR inactive | AS interf ctr inactive
CCc1ccc(NC(=O)/C=C/c2cc(OC)c(OC)c(OC)c2)cc1	none
COc1ccc(-c2cc(C(F)(F)F)nc(S(=O)(=O)CCCC(=O)Nc3ccc(F)c(Cl)c3)n2)cc1OC	MITF primary 76 | MITF confirm inactive | AS interf ctr inactive
COc1cc(C(=O)N2CCN(Cc3cccnc3)CC2)cc(OC)c1OC	MITF primary 54.0 | MITF confirm inactive | AS interf ctr inactive
CCOCCn1c(=NC(=O)c2cccc(N3C(=O)CCC3=O)c2)sc2cc(C)ccc21	none
O=S(=O)(NCc1ccc(Br)cc1)c1ccc(F)cc1	none
COc1ccc(C)cc1NC(=O)CNCc1ccco1	MITF primary 53 | MITF confirm inactive | AS interf ctr inactive
CC(C)NC(=O)c1cccc(NC(=O)Nc2ccc(-c3ncnc4[nH]cc(Cl)c34)cc2)c1	MITF primary 78 | MITF confirm 88 | AlphaScreen DR inactive | AS interf ctr inactive
